# Assay outcomes as filed in PubChem.
# SRC1 inh = inhibits human SRC1 coactivator; HEK293 GAL4-SRC1 luciferase reporter, luminescence; inhibition, % at 3.6 µM; actives 0.12% (n = 360,000);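 active means inhibition above the campaign mean plus 3 SD, with each screening campaign given its own cutoff, cut at about 60% in these data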;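 further: 0% = DMSO treated cells and 100% = gossypol at 36 µM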
# Gli-Sufu antag = antagonists of Gli-Sufu signaling. AID 588413. actives 0.74% (n = 340,000). inhibition, % at 5 µM. Sufu-KO-LIGHT fibroblasts, Gli luciferase reporter luminescence;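 active means inhibition above about 55%, limit read from the data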;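 further: 0% = DMSO-treated cells and 100% = wells with medium but no cells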
# LRH-1 inv ag = NR5A2 inverse agonism in reporter assay. O00482. HEK293T StAR-luciferase reporter, LRH-1 transfected, 24 h. inhibition, % at 3.6 µM. actives 0.13% (n = 360,000);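 active means inhibition above the mean inhibition of all tested compounds plus 3 SD, cut at about 73% in these data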;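 further: 0% = DMSO wells and 100% = reporter-only cells lacking LRH-1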
# Target sequence (O00482 whole entry, looked up): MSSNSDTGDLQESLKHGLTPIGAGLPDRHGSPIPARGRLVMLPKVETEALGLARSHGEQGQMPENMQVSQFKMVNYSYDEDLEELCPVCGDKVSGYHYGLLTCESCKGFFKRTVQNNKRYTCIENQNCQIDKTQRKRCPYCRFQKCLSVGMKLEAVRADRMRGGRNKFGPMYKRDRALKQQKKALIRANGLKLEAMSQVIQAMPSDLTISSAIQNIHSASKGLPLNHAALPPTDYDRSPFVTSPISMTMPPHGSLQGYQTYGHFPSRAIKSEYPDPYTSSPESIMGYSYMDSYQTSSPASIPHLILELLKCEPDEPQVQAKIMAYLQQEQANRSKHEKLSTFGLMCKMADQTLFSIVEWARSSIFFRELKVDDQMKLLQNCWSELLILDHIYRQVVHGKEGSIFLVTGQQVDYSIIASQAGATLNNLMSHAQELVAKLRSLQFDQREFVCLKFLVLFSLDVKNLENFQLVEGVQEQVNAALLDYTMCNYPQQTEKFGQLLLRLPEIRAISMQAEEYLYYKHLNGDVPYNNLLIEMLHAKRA
# SRC2 inh = inhibits human steroid receptor coactivator 2; HEK293 GAL4-SRC2 luciferase reporter, luminescence; inhibition, % at 9 µM; actives 0.17% (n = 370,000); AID 651957;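 active means inhibition above the mean inhibition of all tested compounds plus 3 SD, set per campaign, cut at about 52% in these data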;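 further: 0% = DMSO treated cells and 100% = cells given Gossypol at 36 µM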
# NCOA3 inh = inhibits human SRC3 coactivator; Q9Y6Q9; HEK293 GAL4-SRC3 luciferase reporter, luminescence; inhibition, % at 3.6 µM; actives 0.17% (n = 360,000); AID 588352;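 active means inhibition above a per-campaign cutoff, the mean of all compounds plus 3 SD, cut at about 60% in these data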;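 further: 0% = DMSO-treated cells and 100% = gossypol-treated cells at 36 µM; higher means less SRC3-driven luciferase light from the GAL4 reporter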
# Gli antag conf = confirmation of Gli-SUFU pathway antagonists. shares compounds with Gli-Sufu antag. Sufu-KO-LIGHT cells, Gli luciferase reporter, luminescence. inhibition, % at 5 µM. actives 40% (n = 2,500);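 active means mean inhibition at 5 µM reaching about 45%, limit read from the data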;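 further: plate controls were DMSO-treated cells for no effect and wells lacking cells for full effect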
# SufuKO cytotox = counter-screen for Gli-SUFU antagonists: cytotoxicity; cytotoxicity, % at 5 µM; actives 32% (n = 2,500); Sufu-KO-LIGHT cells cytotoxicity, ATP luminescence; AID 651994; shares compounds with Gli-Sufu antag;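 active means mean cytotoxicity at 5 µM above about 25%, limit read from the data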;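 further: cells exposed to compound overnight for roughly 16 to 18 hours; plate controls were DMSO wells with cells for no effect and medium without cells for full effect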
# Wnt3a cs = counter-screen for Gli-SUFU antagonists: Wnt3a reporter inhibition. shares compounds with Gli-Sufu antag. Wnt-LIGHT cells, Wnt3a-driven luciferase reporter, luminescence. inhibition, % at 6.25 µM. actives 20% (n = 2,500). AID 651995;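 active means mean inhibition above about 25%, limit read from the data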
# * hit, by the source's call; . = no result shown. Hits are enriched below; roughly 0.83% of the tested compounds scored in any of these assays.
SMILES,SRC1 inh,Gli-Sufu antag,LRH-1 inv ag,SRC2 inh,NCOA3 inh,Gli antag conf,SufuKO cytotox,Wnt3a cs
Cn1c(CNC(=O)c2ccco2)nnc1SCC(=O)Nc1ccc(Cl)cc1,-2,97*,17,-4,1,24,-9,-12
CCOc1ccccc1CNS(=O)(=O)c1cc(-c2cc(C)no2)ccc1OC,3,-1,0,-3,5,.,.,.
c1ccc(Cn2c(SCC3CCC3)nnc2-c2cccnc2)cc1,.,.,.,-8,.,.,.,.
O=C(CN(CC1CCCO1)C(=O)CCC(=O)Nc1nccs1)NCC1CCCO1 (stereo not drawn),-21,-3,-14,-25,-32,.,.,.
COc1ccc(CCNc2ncnc3sccc23)cc1OC,13,75*,36,25,34,80*,43*,41*
Cc1cc(C#N)c(C)c(SCc2[nH]nc3c2C(c2ccccc2)C(C#N)=C(N)O3)n1 (stereo not drawn),-10,58*,0,-35,0,25,16,0
CCOC(=O)N1C(=O)C[C@](Sc2ccc(OC)cc2)(C(=O)N(C)C)[C@H]1c1ccc(OC)cc1,.,.,.,8,.,.,.,.
Cc1cc(C(=O)NCc2cc(F)cc3c2OCOC3)nn1C,-3,9,1,-17,24,.,.,.
CCN1/C(=C\C=C(C(C)=O)C(C)=O)Sc2ccccc21,-2,12,10,-20,-31,.,.,.
Cc1cccc(-c2cccc3c4c([nH]c23)[C@@H]2C[C@H](N(C)C(=O)OCc3ccccc3)[C@H]([C@H](C)O)CN2CC4)c1,.,.,.,-8,.,.,.,.
Cc1ccc(Nc2nc(N/N=C\c3ccc4c(c3)OCO4)nc(N3CCOCC3)n2)cc1,-281,56*,-11,-29,-3,50*,35*,-75
CCCCC(=O)Nc1nnc(SCC(=O)NCC2CCCO2)s1 (stereo not drawn),-50,-6,28,-44,20,.,.,.
O=C(N[C@@H]1C/C=C\C[C@H](CC(=O)N(CCO)Cc2ccccc2)C(=O)N[C@@H](Cc2ccccc2)COC1=O)OCC1c2ccccc2-c2ccccc21,-15,40,-27,-13,0,.,.,.
Oc1[nH]c2ccccc2c1N=Nc1ccccn1,-44,-28,-13,-26,-81,.,.,.
COc1ccc(-n2c(SCC(=O)Nc3ccc(S(=O)(=O)Nc4nccs4)cc3)nnc2-c2ccccc2)cc1,.,.,.,17,.,.,.,.
O=C(Nc1ccccc1)Nc1nc2ncccn2c1-c1ccc(F)cc1,.,.,.,-23,.,.,.,.
O=C(C[C@@H]1C/C=C\C[C@H](NC(=O)OCC2c3ccccc3-c3ccccc32)C(=O)OC[C@@H]2CCCN2C1=O)N[C@@H](CO)Cc1ccccc1,2,33,-10,-14,-2,.,.,.
NCC(=O)Nc1ccc(Cl)cc1C(=O)c1ccc[nH]1,53,52,59,56*,51,33,0,11
CCCOc1nc2c(c(=O)n(C)c(=O)n2C)n1C,-6,-16,-11,12,-1,.,.,.
CC[n+]1c(/C=C/N(C)c2ccccc2)oc2ccc(F)cc21,17,82*,14,-9,18,84*,26*,70*
Oc1c(C(Nc2cccc(C(F)(F)F)c2)c2cccnc2)ccc2cccnc12 (stereo not drawn),1,23,-10,12,25,.,.,.
C#CCNC(=O)C[C@H]1C[C@@]2(C(=O)OC)C(=C[C@H](COCc3ccccc3)O[C@@H]2C)N(Cc2cccc3ccccc23)C1=O,.,.,.,12,.,.,.,.
Brc1ccc(-c2csc(N3CCCCCC3)n2)cc1,-9,51,4,5,-10,59*,1,27*
CCCNC(=O)c1ccccc1NC(=O)c1ccc2c(=O)n3c(nc2c1)CCC3,-1,96*,0,-7,-15,22,15,-1
CCCN1CCC(=O)N([C@H](CSc2ccc(OC)cc2)Cc2ccccc2)CC1,-12,52,0,-26,-10,48*,18,10
SMILES,SRC1 inh,Gli-Sufu antag,LRH-1 inv ag,SRC2 inh,NCOA3 inh,Gli antag conf,SufuKO cytotox,Wnt3a cs
COC(=O)[C@]12C[C@H](CC(=O)N3CCSCC3)C(=O)N(CCc3ccc(OC)c(OC)c3)C1=C[C@H](C(C)C)O[C@@H]2C1CC1,.,.,.,-9,.,.,.,.
COC(=O)[C@]12C[C@H](CC(=O)NCc3ccccc3)C(=O)N(Cc3cccc4ccccc34)C1=C[C@H](C1CCCC1)O[C@@H]2C,.,.,.,10,.,.,.,.
COc1ccc(C(=O)N/C(=C/c2ccccc2F)C(=O)NCCN2CCOCC2)cc1OC,-13,71*,1,-19,-2,23,10,-4
O=S(=O)(c1ccc(Br)cc1)N1CCN(c2cc(-c3ccccc3)nc3ncnn23)CC1,7,10,16,.,15,.,.,.
C/C(=N\Nc1ccc(Cl)c(C(=O)O)c1)c1ccccn1,-67,-6,-103,-16,-38,.,.,.
Clc1ccc(SCCOCCN2CCCCC2)cc1,6,79*,-5,11,13,28,13,-26
C/C(=N\NC(=O)C(=O)Nc1cccc(Cl)c1)c1ccncc1,-19,61*,-7,1,14,59*,35*,13
Cc1ccc(NC(=O)Cc2nn(C)c(=O)c3ccccc23)cc1F,13,67*,12,19,17,66*,29*,2
CC[n+]1ccccc1/C=C/c1ccc(N(C)C)cc1,39,81*,40,19,41,84*,24,40*
S=C(Nc1cccnc1)NC1CCCC1,2,59*,6,13,1,6,6,4
CCOC(=O)C1(CCOc2ccccc2)CCN(Cc2cccc(F)c2)CC1,14,60*,6,15,3,27,26*,-31
Cc1cc(C(C)(C)C)cc(C)c1C[n+]1ccc2ccccc2c1,44,79*,61,1,56,88*,23,46*
COC(=O)c1sc(N)c(C(=O)OC)c1CSc1nnnn1C,12,99*,24,-3,24,24,2,11
O=C(CN1C(=O)CCSc2ccccc21)Nc1ccc(F)cc1F,.,.,.,-10,.,.,.,.
COc1ccc(Nc2nc(N3CCCCC3)c3ccccc3n2)cc1,12,58*,10,13,5,49*,39*,-24
CC1(C)COCN1C(=O)c1ccc(C#N)cc1,3,52,6,-36,22,10,20,2
